Screening results from PubChem.
Lassa entry inh: Lassa virus entry inhibition | Lassa virus pseudotype entry inhibition, cell reporter | Potency, µM (titrated, usually from 37.9 µM), for inactives: at the highest dose activity change, negative = inhibition, usual class: inhibitors | hit rate 1.2% among 300,000 | AID 540256; calls by dose curve; tested in HEK293 cells; note: potency is the fitted concentration of half-maximal effect; % is set by controls: 0 for no effect and ±100 for the full control effect; nearly all actives have a fitted effect of over 50% in size
FMDV inh: blocks foot and mouth disease virus; FMDV antiviral cell-based qHTS; hit rate 1.2% among 410,000; Potency, µM (titrated, usually from 57.9 µM), for inactives: top-dose activity change, negative = inhibition, most hits filed as inhibitors; calls by dose curve; tested in HEK293T cells; note: read-out not given here; potency is the fitted concentration of half-maximal effect; % is set by controls: 0 for no effect and ±100 for the full control effect; nearly all actives have a fitted effect of over 45% in size
MARV entry inh: Marburg virus entry inhibition; Marburg virus pseudotyped entry inhibition, cell reporter; Potency, µM (series often up to 37.8 µM), for inactives: top-dose activity change, negative = inhibition, usual class: inhibitors; hit rate 1.8% among 300,000; AID 540276; calls by dose curve; tested in HEK293 cells; note: potency is the fitted concentration of half-maximal effect; % is set by controls: 0 for no effect and ±100 for the full control effect
SARS PLpro yeast: blocks SARS-CoV papain-like protease in a yeast assay; hit rate 0.19% among 330,000; Potency, µM (titrated, usually from 32.9 µM), for inactives: at the highest dose activity, positive = growth rescue, most hits filed as activators; AID 485353; S. cerevisiae expressing SARS-CoV PLpro, growth rescue; calls by dose curve; note: potency is the fitted concentration of half-maximal effect; 0% is about no effect; nearly all actives have a fitted effect of over 55% in size
HCV inh: HCV inhibition; Huh7.5.1 HCVcc-Cre infection, luciferase reporter, 44 h; Potency, µM (titrated, usually from 41.8 µM), for inactives: at the top dose activity change, negative = inhibition, most hits filed as inhibitors; hit rate 3.4% among 340,000; AID 651820; active = well fitted inhibition curve with a large enough effect; inconclusive = small, poorly fitted or top-dose-only effect, or another doubt; inactive = no such curve, though single readings can be large or run the other way; note: potency is the fitted concentration of half-maximal effect; % is set by controls: 0 for no effect and ±100 for the full control effect
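Seed cells (1,000/well) for 4 h; treat with compound and infect with HCVcc-Cre, moi about 0.5. Incubate 44 h, then detect luciferase activity.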
HCMV antiviral: human cytomegalovirus inhibition | HFF cells, HCMV-luciferase reporter, 72 h; stronger effect = lower value | activity change, negative = inhibition, % at 57.5 µM | hit rate 4.5% among 410,000 | AID 1259415; in the data active = activity change below about -60%; inconclusive = no clear call, values can overlap the other calls; inactive = above about -39%; note: % is set by controls: 0 for no effect and ±100 for the full control effect
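Screen run at 2 compound doses on HFFs infected with reporter HCMV, MOI 1 PFU/cell. Luciferase activity from cell lysates at 72 h post infection gave inhibition relative to buffer-only and Salinomycin wells.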
Starred values were filed as active, the others as inactive; u = inconclusive; x = not tested or not shown; [ ] = another dose, or the depositor's remark. Sampled rows, rich in hits. Any-hit rate of the full collection: about 8%.

SMILES	Lassa entry inh	FMDV inh	MARV entry inh	SARS PLpro yeast	HCV inh	HCMV antiviral
COc1ccc(-c2cc(C(=O)O)c3sc(N4CCCCC4)nc3n2)cc1OC	5.4%	11.9%	-26.6%	-3.3%	-1.1%	30.3
CCOc1ccc(C(=O)Nc2cccc(C(=O)O)c2)cc1Cl	u	8.91µM*	u	0.2%	12.2%	46.9
Cc1ccc(NC(=O)CCNC(=O)c2ccc([N+](=O)[O-])cc2)cc1S(=O)(=O)N(C)C	u	28.2µM*	10µM*	-2.0%	u	u
COc1ccc(-n2ncc(C(=O)N3CCN(Cc4ccccc4)CC3)c2C2CCN(C(=O)OC(C)(C)C)CC2)cc1	u	-13.2%	x	x	x	0.0
COc1cc(-c2nnc(SCCOc3ccc(Cl)cc3)o2)cc(OC)c1OC	-2.4%[46.1 µM]	u	2.4%[46.1 µM]	x	x	-3.4
COc1cccc2nc3c(C(=O)NCCN(C)C)cccc3cc12	u	0.2%	7.08µM*	x	u	-101.5*
COc1ccccc1-c1ncn(Cc2cccc(-c3ccccc3)c2)c1-c1cc(C)cc(C)c1	x	-41.2%	x	x	x	u
O=C(CN1C(=O)S/C(=C\c2ccccc2)C1=O)NC1CCS(=O)(=O)C1 (stereo not given)	23.4%[46.1 µM]	7.9%	-19.8%[46.1 µM]	-4.3%	-7.6%	-35.6
Cc1c(C(=O)N(C)Cc2cscn2)sc2ncnc(NC[C@H]3CCc4ccccc4O3)c12	x	-12.5%	x	x	x	x
COc1ccccc1C(=O)/C=C/c1ccc(N2CCCCC2)c([N+](=O)[O-])c1	u	35.5µM*	u	19.9%	11.2µM*	-80.3*
COc1ccccc1N/N=C/c1ccc2c(c1)OCO2	19.9%	41.0%	-16.2%	-0.5%	1.9%	-70.5*
Nn1cc(Br)c(=O)[nH]c1=O	x	11.3%	x	x	x	x
Cc1ccc(NC(=O)c2ccc3c(O)c(S(=O)(=O)c4ccc(Cl)cc4)c(=O)[nH]c3c2)cc1	-3.2%[46.1 µM]	-23.6%	x	x	x	-2.4
O=C1OC(c2ccccc2)=C/C1=C/N1CCOCC1	8.0%	x	13.4%	-9.7%	-12.8%	36.4
Cc1cccc(N(CC(=O)NCCSc2nc3ccccc3s2)S(=O)(=O)c2ccccc2)c1	x	x	-6.8%	1.8%	2.4%	x
Cc1c(NC(=O)c2ccc(CN3CCc4ccccc4C3)cc2)c(=O)n(-c2ccccc2)n1C	u	u	-11.1%	2.8%	u	u
CCOc1ccc2nc3c(cc2c1)CN(CCOC)C(=NCCOC)S3	u	-9.4%	u	-6.2%	-18.4%	-61.0*
COc1ccc(CCn2c(C3CCCCC3)nc3c(c(=O)c4ccccc4n3C)c2=O)cc1	x	u	x	4.6%	3.55µM*	-13.8
CC(NC(=O)c1ccccc1F)c1nnc(SCC(=O)NC2CCCC2)n1C (stereo not given)	7.6%[46.1 µM]	-10.0%	-20.1%[46.1 µM]	0.9%	7.9%	-64.2*
CCc1cccc(C)c1NC(=O)c1cc(S(=O)(=O)N2CCCCCC2)cn1C	4.0%[46.1 µM]	u	x	x	x	-18.1
Cc1nc([N+](=O)[O-])c(Br)n1CC(=O)c1ccc2ccccc2c1	u	22.4µM*	17.8µM*	-31.7%	10µM*	69.6
COc1ccc(NC(=O)CCOc2ccccc2F)cc1S(=O)(=O)N1CCCCC1	u	u	u	0.0%	12.6µM*	-5.6
Cc1[nH]c2ccccc2c1Cc1n[nH]c(=S)n1C	14.5%	-8.0%	7.4%	10.4%	20.7%	-14.0
CC(=O)NC(=S)Nc1ccc2oc(=O)ccc2c1	1.8%	27.5%	3.8%[46.1 µM]	0.0%	-10.9%	-22.3
CN1N=C(N)c2cn(C3OC(COP(=O)(O)O)C(O)C3O)c3ncnc1c23 (stereo not given)	-28.2%	-13.3%	u	x	u	-69.6*
SMILES	Lassa entry inh	FMDV inh	MARV entry inh	SARS PLpro yeast	HCV inh	HCMV antiviral
Cc1cccc(NC2=NC(C)(C)N=C(N)N2)c1	u	-19.5%	u	0.8%	u	-98.2*
COc1ccc(-c2nnc(N3CCCCC3)c3ccccc23)cc1	-8.8%	u	12.7%	4.7%	17.2%	x
COc1ccc(/C(C)=N/NC(=O)CNC(=O)c2cccs2)cc1OC	x	29.5%	x	2.7%	-4.6%	-15.1
COc1ccccc1Cc1c(-c2ccc(Cl)cc2)nc2ccc(C)cn12	x	x	x	x	x	59.7
Cc1ccccc1NC(=O)N1CCC(CN2CCCC2)CC1	u	-1.5%	x	x	x	-11.9
COc1ccc(/C=C/c2nc(C#N)c(N3CCCCC3)o2)cc1OC	-29.7%[46.1 µM]	-3.6%	u	x	x	25.0
O=c1cc(N=Nc2ccc(Cl)cc2)[nH]c(=O)[nH]1	u	25.1µM*	5.3%[46.1 µM]	-7.7%	u	-100.0*
Cc1cc(Cl)ccc1OCC(=O)NCC1Cc2cc(-c3cnccn3)ccc2O1 (stereo not given)	x	-13.9%	x	x	x	x
Cc1cc(C)nc(N2CCN(c3ccc(F)cc3)CC2)n1	x	24.2%	x	-1.8%	10µM*	-24.2
CCc1ccc(N(C(=O)c2csnn2)C(C(=O)NC2CCCC2)c2cccnc2)cc1 (stereo not given)	u	-2.4%	u	4.1%	19.5%	u
CCC1CN(CCNC(=O)c2cccc(C(=O)OC)c2)Cc2cc(OC)ccc2O1 (stereo not given)	x	54.1%	x	x	x	x
COc1cccc(CO[C@H]2C=C[C@@H](c3ccccc3)O[C@H]2COC(C)=O)c1	x	x	8.0%[14.2 µM]	x	x	x
Cc1ccc(OCCCCNC(C)c2ccccc2)c(C)c1 (stereo not given)	u	-28.7%	11.2µM*	1.2%	10µM*	12.4
O=C(Nc1ccc(Cl)cc1)Nc1nc(-c2ccccc2O)cs1	x	u	x	-1.3%	u	-65.6*
COCc1cc(C)nc(SCc2nc3ccccc3c(=O)[nH]2)c1C#N	-1.4%[46.1 µM]	-0.3%	u	3.0%	-26.7%	-2.4
COc1ccc(-c2cc(C(=O)N/N=C/c3sccc3C)c3ccccc3n2)c(OC)c1	3.16µM*	-7.9%	5.01µM*	-3.4%	u	-63.2*
Cc1ccc(N2CCN(c3ccc(NCc4nc5ccccc5n4C)cc3)CC2)cc1	-1.6%	12.6%	20.4%	5.0%	u	19.2
Cc1nn(Cc2ccccc2)c(C)c1C(=O)NC1CCCc2ccccc21 (stereo not given)	0.6%	-23.2%	-8.0%	8.7%	-0.8%	-14.3
Cc1nc2cc(NCc3nc4ccccc4n3Cc3ccccc3)ccc2n1C	u	-30.0%	10µM*	-13.2%	-27.2%	13.5
CSC1=NC(=O)C2=C3CC(C)(C)OCC3SC2=N1 (stereo not given)	x	x	14.2%[46.1 µM]	x	x	x
CCc1ccccc1NC(=O)Nc1cc(C(=O)NCc2ccccc2OC)ccc1N1CCCC1	28.3%[46.1 µM]	-5.2%	x	x	x	-2.8
COC(=O)c1ccc2c(=O)n(CCCCCC(=O)N3CCN(c4cc(Cl)ccc4C)CC3)c(=O)[nH]c2c1	u	14.1µM*	x	x	x	-18.9
Cc1ccc(NC(=O)CN2C(=O)C3C4C=CC(C4)C3C2=O)cc1S(=O)(=O)N(C)C (stereo not given)	-7.4%	-4.7%	-7.3%	12.0%	15.8%	-102.7*
Cc1ccc(C(=O)NC2CCN(CC(=O)Nc3cccc([N+](=O)[O-])c3)CC2)cc1	-9.8%	-8.2%	0.794µM*	-0.8%	u	10.9
